Source: PubChem BioAssay AID1159580 (chemical genetic matrix, 2015)
About 2,000 (36%) of roughly 5,500 compounds were called active. About 18% were inconclusive and are not listed. Rule as the data show it: active = normalized growth mostly below about 0.91 (no sharp cut-off); inconclusive = no clear call, values can overlap the other calls; inactive = mostly above about 0.92. Some of the results follow.

Assay: chemical genetic growth profiling, strain panel (AID 1159580);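 also: tested at 20 µM; growth read once vehicle control cultures reached saturation at 30 °C; 1 = growth at the plate median or of vehicle wells; lower values mean less growth of the strain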
Details: growth OD

Measured: normalized growth

COc1ccc2c3c1OC1C(O)CC=C4C(C2)N(C)CCC431 (stereo unspecified)
inactive: S. cerevisiae deletion strains, locus YAL013W, strain DEP1, hits give low values 0.994 | S. cerevisiae deletion strains, locus YBR021W, strain FUR4, hits give low values 1.01 | S. cerevisiae deletion strains, locus YBR229C, strain ROT2, hits give low values 1.01 | S. cerevisiae deletion strains, locus YCL029C, strain bik1, hits give low values 1.03 | S. cerevisiae deletion strains, locus YDL035C, strain GPR1, hits give low values 1.01 | S. cerevisiae deletion strains, locus YDL074C, strain BRE1, hits give low values 1.04 | S. cerevisiae deletion strains, locus YDL101C, strain DUN1, hits give low values 1.03 | S. cerevisiae deletion strains, locus YDL134C, strain PPH21, hits give low values 1.01 | S. cerevisiae deletion strains, locus YDL185W, strain tfp1, hits give low values 1.02 | S. cerevisiae deletion strains, locus YDL192W, strain arf1, hits give low values 1.02 | S. cerevisiae deletion strains, locus YDR101C, strain arx1, hits give low values 1 | S. cerevisiae deletion strains, locus YDR150W, strain NUM1, hits give low values 1.02 | S. cerevisiae deletion strains, locus YDR162C, strain NBP2, hits give low values 1.01 | S. cerevisiae deletion strains, locus YDR318W, strain mcm21, hits give low values 1.02 | S. cerevisiae deletion strains, locus YDR388W, hits give low values 1 | S. cerevisiae deletion strains, locus YDR502C, strain sam2, hits give low values 1.01 | S. cerevisiae deletion strains, locus YEL061C, strain CIN8, hits give low values 1.01 | S. cerevisiae deletion strains, locus YER110C, hits give low values 1.02 | S. cerevisiae deletion strains, locus YER155C, strain BEM2, hits give low values 0.996 | S. cerevisiae deletion strains, locus YER167W, strain BCK2, hits give low values 1.03 | S. cerevisiae deletion strains, locus YGL078C, strain dbp3, hits give low values 1.01 | S. cerevisiae deletion strains, locus YGL086W, strain mad1, hits give low values 1.02 | S. cerevisiae deletion strains, locus YGL248W, strain PDE1, hits give low values 1.02 | S. cerevisiae deletion strains, locus YGR078C, strain PAC10, hits give low values 1.03 | S. cerevisiae deletion strains, locus YGR135W, strain pre9, hits give low values 1.01 | S. cerevisiae deletion strains, locus YGR229C, strain SMI1, hits give low values 0.993 | S. cerevisiae deletion strains, locus YGR252W, strain gcn5, hits give low values 1.02 | S. cerevisiae deletion strains, locus YHR030C, strain SLT2, hits give low values 1.01 | S. cerevisiae deletion strains, locus YHR079C, strain IRE1 (second series), hits give low values 1.02 | S. cerevisiae deletion strains, locus YHR094C, strain hxt1, hits give low values 1.01 | S. cerevisiae deletion strains, locus YHR129C, strain ARP1, hits give low values 1.01 | S. cerevisiae deletion strains, locus YHR200W, strain rpn10, hits give low values 1.01 | S. cerevisiae deletion strains, locus YIL066C, strain RNR3, hits give low values 1.01 | S. cerevisiae deletion strains, locus YIL073C, strain SPO22, hits give low values 1.1 | S. cerevisiae deletion strains, locus YIL125W, strain kgd1, hits give low values 1.01 | S. cerevisiae deletion strains, locus YIR030C, strain dcg1, hits give low values 1.02 | S. cerevisiae deletion strains, locus YJL095W, strain BCK1, hits give low values 1.03 | S. cerevisiae deletion strains, locus YJL134W, strain LCB3, hits give low values 1.01 | S. cerevisiae deletion strains, locus YJL168C, strain set2, hits give low values 1.02 | S. cerevisiae deletion strains, locus YJL187C, strain SWE1 (second series), hits give low values 1.02 | S. cerevisiae deletion strains, locus YJR043C, strain POL32, hits give low values 1.03 | S. cerevisiae deletion strains, locus YJR075W, strain HOC1, hits give low values 1.02 | S. cerevisiae deletion strains, locus YKL009W, strain mrt4, hits give low values 1.03 | S. cerevisiae deletion strains, locus YKL068W, hits give low values 1.01 | S. cerevisiae deletion strains, locus YKL085W, strain MDH1 (second series), hits give low values 1.01 | S. cerevisiae deletion strains, locus YKL085W, strain MDH1, hits give low values 1.01 | S. cerevisiae deletion strains, locus YKL190W, strain CNB1, hits give low values 1.01 | S. cerevisiae deletion strains, locus YKR001C, strain vps1, hits give low values 1.03 | S. cerevisiae deletion strains, locus YLR039C, strain RIC1, hits give low values 1.04 | S. cerevisiae deletion strains, locus YLR058C, strain SHM2, hits give low values 1.02 | S. cerevisiae deletion strains, locus YLR102C, strain apc9, hits give low values 1.01 | S. cerevisiae deletion strains, locus YLR262C, strain YPT6, hits give low values 1.05 | S. cerevisiae deletion strains, locus YLR268W, strain sec22, hits give low values 1.02 | S. cerevisiae deletion strains, locus YLR330W, strain CHS5, hits give low values 1.01 | S. cerevisiae deletion strains, locus YLR342W, strain FKS1 (second series), hits give low values 1.02 | S. cerevisiae deletion strains, locus YLR371W, strain rom2, hits give low values 1.01 | S. cerevisiae deletion strains, locus YLR418C, strain cdc73, hits give low values 1.02 | S. cerevisiae deletion strains, locus YML016C, strain PPZ1, hits give low values 1.02 | S. cerevisiae deletion strains, locus YML032C, strain rad52, hits give low values 1.02 | S. cerevisiae deletion strains, locus YML124C, strain tub3, hits give low values 1.02 | S. cerevisiae deletion strains, locus YMR078C, strain ctf18, hits give low values 1.03 | S. cerevisiae deletion strains, locus YMR223W, strain ubp8, hits give low values 1.03 | S. cerevisiae deletion strains, locus YMR263W, strain SAP30, hits give low values 1.02 | S. cerevisiae deletion strains, locus YMR307W, strain GAS1, hits give low values 0.962 | S. cerevisiae deletion strains, locus YNL067W, strain RPL9B, hits give low values 1.03 | S. cerevisiae deletion strains, locus YNL128W, strain TEP1, hits give low values 1.02 | S. cerevisiae deletion strains, locus YNL153C, strain GIM3, hits give low values 1.02 | S. cerevisiae deletion strains, locus YNL233W, strain BNI4, hits give low values 1.02 | S. cerevisiae deletion strains, locus YNL250W, strain rad50, hits give low values 1.03 | S. cerevisiae deletion strains, locus YNL271C, strain bni1, hits give low values 1.01 | S. cerevisiae deletion strains, locus YNL298W, strain CLA4, hits give low values 1.03 | S. cerevisiae deletion strains, locus YNL307C, strain MCK1, hits give low values 1.02 | S. cerevisiae deletion strains, locus YNL322C, strain KRE1, hits give low values 1.01 | S. cerevisiae deletion strains, locus YNR052C, strain pop2, hits give low values 1.02 | S. cerevisiae deletion strains, locus YOL006C, strain TOP1, hits give low values 1.1 | S. cerevisiae deletion strains, locus YOL012C, strain htz1 0.859 | S. cerevisiae deletion strains, locus YOL147C, strain pex11, hits give low values 1 | S. cerevisiae deletion strains, locus YOR061W, strain CKA2, hits give low values 1.02 | S. cerevisiae deletion strains, locus YOR069W, strain VPS5, hits give low values 1.01 | S. cerevisiae deletion strains, locus YOR136W, strain idh2, hits give low values 1.02 | S. cerevisiae deletion strains, locus YOR144C, strain elg1, hits give low values 1.02 | S. cerevisiae deletion strains, locus YOR184W, strain ser1, hits give low values 1.03 | S. cerevisiae deletion strains, locus YOR316C, strain cot1, hits give low values 1.02 | S. cerevisiae deletion strains, locus YPL055C, strain LGE1, hits give low values 1.03 | S. cerevisiae deletion strains, locus YPL241C, strain CIN2, hits give low values 1.01 | S. cerevisiae deletion strains, locus YPR119W, strain clb2, hits give low values 1 | S. cerevisiae deletion strains, locus YPR141C, strain kar3, hits give low values 1.01 | S. cerevisiae deletion strains, locus YPR163C, strain tif3, hits give low values 1.02 | S. cerevisiae deletion strains, locus YPR167C, strain met16, hits give low values 1.02 | S. cerevisiae deletion strains, strain wtn01, hits give low values 1.01 | S. cerevisiae strains, strain wild type, hits give low values 1
